We go through nine compounds from PubChem BioAssay (NCATS).

A short description of test [1]: Cell Viability - Jurkat (AID 426;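 active = dose-dependent loss of cell ATP signal giving a full or clear fitted curve, ranked by lower potency value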;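 also: potency is read from the fitted curve at half-maximal effect; cells exposed to compound for 40 hours at 37 °C before ATP read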). Conditions: qHTS. In outline:
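Cytotoxicity was scored as loss of cellular ATP, measured by luciferase-based luminescence, in Jurkat clone E6-1 cells after 40 h compound treatment; tamoxifen and doxorubicin served as positive controls.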

The nature of test [2]: Cell Viability - HepG2 (AID 433; calls by dose curve;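 also: potency is read from the fitted curve at half-maximal effect; cells exposed to compound for 40 hours; potency for ATP loss meaning cytotoxicity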). The conditions noted are these: qHTS. The method in brief:
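HepG2 hepatocellular carcinoma cells (1500/well) were treated with compounds for 40 h at 37 °C in complete medium; intracellular ATP was read by CellTiter-Glo luminescence. Data were normalized to DMSO and 100 uM tamoxifen, and AC50 came from Hill fits.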
(In general: qHTS replaces the single test concentration by a dilution series.)

A short description of test [3]: Cell Viability - NIH 3T3 (AID 541).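 Also: cells exposed to compound for 40 hours; plate controls were DMSO alone for no effect and tamoxifen positive control for full effect; nearly all actives have a fitted effect of over 25% in size.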 Conditions: NIH 3T3 cell viability, qHTS; activity change, negative = cytotoxicity: at 92.2 µM (top of the series). The method in brief: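 In this cytotoxicity screen, acute toxicity is scored as an ATP drop measured by CellTiter-Glo in NIH 3T3 fibroblasts following a 40 hr, 37 °C incubation with compound.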
Test [4] has as its target Estrogen receptor (Homo sapiens) (UniProt P03372). The test is described as follows: qHTS assay for small molecule antagonists of estrogen receptor alpha signaling (AID 588513; active = well fitted curve in the direction sought with a large enough effect in the signal ratio, with a control signal flat, not every such curve was filed as active; the % refers to the signal ratio; also: % is scaled to controls: 0 for no effect and ±100 for the full control effect). The conditions noted are these: ER-alpha-UAS-bla HEK293, beta-lactamase ratio, antagonist mode; series mostly up to 76.9 µM. In outline:
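ER-alpha-UAS-bla GripTite HEK 293 cells in medium with 2% charcoal/dextran-treated FBS were preincubated 4 h at 37 C, dosed with compound (1:2 titration), stimulated with 0.5nM 17-beta-estradiol for 18 h, then read by CCF4 beta-lactamase fluorescence.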

In test [5] the target is Bile acid receptor (Homo sapiens) (UniProt Q96RI1). As to the kind of experiment: qHTS assay for small molecule agonists of farnesoid X receptor signaling (AID 588527; calls by dose curve;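 also: 0% = vehicle basal and 100% = reference agonist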). The conditions noted are these: HEK293T FXR-UAS-bla, beta-lactamase ratio, 16 h; stronger effect = higher value. The method in brief: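 Quantitative HTS used FXR-UAS-bla HEK293T cells with 16 h compound incubation at 37 C. EC50 values came from concentration-response curves normalized to chenodeoxycholic acid.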
Sequence of Bile acid receptor (Homo sapiens) (Q96RI1 whole entry, looked up): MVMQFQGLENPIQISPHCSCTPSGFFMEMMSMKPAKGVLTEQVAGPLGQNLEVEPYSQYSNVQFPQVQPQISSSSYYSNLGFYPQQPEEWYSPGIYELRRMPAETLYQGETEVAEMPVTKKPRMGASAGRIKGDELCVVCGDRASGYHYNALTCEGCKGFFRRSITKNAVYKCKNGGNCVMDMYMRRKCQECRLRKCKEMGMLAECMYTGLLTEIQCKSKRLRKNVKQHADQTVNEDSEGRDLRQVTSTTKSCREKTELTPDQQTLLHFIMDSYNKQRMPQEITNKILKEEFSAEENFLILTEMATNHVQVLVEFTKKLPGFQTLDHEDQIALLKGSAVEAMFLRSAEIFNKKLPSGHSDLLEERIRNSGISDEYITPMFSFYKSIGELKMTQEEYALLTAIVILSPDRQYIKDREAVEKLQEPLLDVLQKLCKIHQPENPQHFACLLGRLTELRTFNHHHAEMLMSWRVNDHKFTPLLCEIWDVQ

The target of test [6] is Glucocorticoid receptor (Homo sapiens) (UniProt P04150). As to the kind of experiment: qHTS assay for small molecule agonists of glucocorticoid receptor signaling (AID 588532; active = well fitted curve in the direction sought with a large enough effect in the signal ratio, with a control signal flat; the % refers to the signal ratio;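 also: 100% = dexamethasone at 0.1 µM and 0% = DMSO only wells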). The conditions noted are these: HeLa MMTV-bla, beta-lactamase ratio, agonist, 18 h; stronger effect = higher value; percent of dexamethasone control, DMSO zero. The method in brief:
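Stimulation of a glucocorticoid response element-driven beta-lactamase gene was measured in HeLa cells. Responses were scaled between DMSO basal and 0.1 uM dexamethasone, then fitted for half-maximal stimulation.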

Test [7] in a line: qHTS assay for small molecule antagonists of peroxisome proliferator-activated receptor delta signaling (AID 588535; active = well fitted inhibition curve with a large enough effect in the signal ratio, with a control signal flat, not every such curve was filed as active; the % refers to the signal ratio;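 as to max response: cells co-treated with a PPAR-delta agonist as stimulator during compound exposure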). Conditions: HEK293T PPARd-UAS-bla, beta-lactamase FRET ratio, 18 h; 460 nm channel. The method in brief:
(§1)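 Compounds tested in titration on PPAR-delta-UAS-bla HEK293T cells grown in charcoal/dextran-stripped serum (2%); beta-lactamase activity read via CCF4 emission at 460 and 530 nm.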

Test [8] deals with Peroxisome proliferator-activated receptor delta (Homo sapiens) (UniProt Q03181). Described as above. The conditions noted are these: HEK293T PPARd-UAS-bla, beta-lactamase FRET ratio, 18 h; series mostly up to 76.7 µM. In outline: as §1
Sequence of Peroxisome proliferator-activated receptor delta (Homo sapiens) (Q03181 whole entry, looked up): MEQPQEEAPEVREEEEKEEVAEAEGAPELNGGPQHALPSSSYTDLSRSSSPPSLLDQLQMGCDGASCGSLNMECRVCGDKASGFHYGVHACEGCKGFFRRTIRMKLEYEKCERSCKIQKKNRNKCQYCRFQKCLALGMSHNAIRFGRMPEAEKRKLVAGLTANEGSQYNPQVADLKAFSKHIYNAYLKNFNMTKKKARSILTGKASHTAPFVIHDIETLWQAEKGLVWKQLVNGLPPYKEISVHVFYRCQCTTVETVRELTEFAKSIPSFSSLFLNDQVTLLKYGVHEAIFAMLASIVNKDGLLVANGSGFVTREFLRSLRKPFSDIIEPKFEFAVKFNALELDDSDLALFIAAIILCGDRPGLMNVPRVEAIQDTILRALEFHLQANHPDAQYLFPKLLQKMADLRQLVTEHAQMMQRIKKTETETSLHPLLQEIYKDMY
The target of test [9] is Peroxisome proliferator-activated receptor gamma (Homo sapiens) (UniProt P37231). The test is described as follows: qHTS assay for small molecule agonists of peroxisome proliferator-activated receptor gamma signaling (AID 588536; active = well fitted curve in the direction sought with a large enough effect in the signal ratio, with a control signal flat, not every such curve was filed as active; the % refers to the signal ratio;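 also: 0% = DMSO basal wells and 100% = rosiglitazone at 2 µM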). Conditions: HEK293 PPARg-UAS-bla, beta-lactamase ratio, 16 h, percent of rosiglitazone response, DMSO as zero; series mostly up to 76.7 µM. In outline:
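Using GeneBLAzer HEK293 cells, response was quantified by CCF4 fluorescence and normalized between basal DMSO (0%) and rosiglitazone 2 uM (100%); curves yielded half-maximal stimulation concentration and efficacy.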

The target is the same in test [10]. The test is described as follows: qHTS assay for small molecule antagonists of peroxisome proliferator-activated receptor gamma signaling (AID 588537; active = well fitted inhibition curve with a large enough effect in the signal ratio, with a control signal flat, not every such curve was filed as active; the % refers to the signal ratio;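 also: reporter cells co-stimulated with 50 nM rosiglitazone agonist during compound treatment; % of control where 0% means no effect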). Conditions: HEK293 PPARg-UAS-bla, beta-lactamase ratio, antagonist mode; series mostly up to 76.8 µM. The method in brief: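 HEK293 cells, PPAR-gamma-UAS-bla, 3000/well. Pre-incubation 6-6.5 h, 37 C. Compound titration with rosiglitazone 50 nM final, 16 h. CCF4 dye, 2 h RT, dual-emission fluorescence.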

The target of test [11] is Vitamin D3 receptor (Homo sapiens) (UniProt P11473). The test is described as follows: qHTS assay for small molecule agonists of vitamin D receptor signaling (AID 588543; calls by dose curve;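 also: 0% = DMSO basal and 100% = reference agonist control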). Conditions: HEK293T VDR-UAS-bla, beta-lactamase ratio, 16 h; series mostly up to 76.8 µM. The method in brief: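 GeneBLAzer VDR-UAS-bla HEK293T cells in 2% charcoal-stripped FBS medium were dosed with compound titrations for 16 h at 37 °C; CCF4 β-lactamase readout (405 nm ex, 460/530 nm em). EC50 and efficacy from Hill fits, normalized to 50 nM calcitriol (100%) and DMSO (0%).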
Sequence of Vitamin D3 receptor (Homo sapiens) (P11473 whole entry, looked up): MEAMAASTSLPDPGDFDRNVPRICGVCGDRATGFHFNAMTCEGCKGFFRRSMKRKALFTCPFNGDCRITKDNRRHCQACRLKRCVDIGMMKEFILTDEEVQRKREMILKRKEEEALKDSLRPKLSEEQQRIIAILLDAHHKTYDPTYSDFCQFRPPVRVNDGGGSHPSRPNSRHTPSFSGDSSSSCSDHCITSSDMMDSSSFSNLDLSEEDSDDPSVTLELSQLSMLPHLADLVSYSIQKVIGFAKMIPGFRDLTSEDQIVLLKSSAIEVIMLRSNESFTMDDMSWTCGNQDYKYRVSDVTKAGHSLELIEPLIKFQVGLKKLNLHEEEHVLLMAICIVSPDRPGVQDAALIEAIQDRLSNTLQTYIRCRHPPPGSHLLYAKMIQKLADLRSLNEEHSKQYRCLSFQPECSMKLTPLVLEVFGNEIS

Test [12] is described as follows: qHTS assay for small molecule activators of the nuclear factor-kappa B (NF-kB) signaling pathway (AID 651749; active = well fitted activation curve with a large enough effect in the signal ratio; the % refers to the signal ratio; also: % of control where 0% means no effect). The conditions noted are these: NF-kB-bla ME-180 cells, beta-lactamase FRET ratio, 16 h; stronger effect = higher value. The method in brief:
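Beta-lactamase reporter expression, controlled by NF-kB response elements in ME-180 cells, was quantified fluorometrically via FRET disruption; cells at 2,000/well had been incubated with 23 nL test compound for 16 hr.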

The nature of test [13]: qHTS assay for small molecule disruptors of the mitochondrial membrane potential - 5 hr assay (AID 651755; calls by dose curve; also: nearly all actives have a fitted effect of over 40% in size; also: potency is read from the fitted curve at half-maximal effect). The conditions noted are these: JC-1-type ratio dye; series mostly up to 92.2 µM. The method in brief: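 Seed HepG2 overnight, add compound, incubate 5 hr at 37C and 5% CO2, stain 30 min with Mito-MPS, then measure monomer (490/535 nm) and aggregate (540/590 nm) fluorescence.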

In test [14] the target is Nuclear receptor ROR-gamma (Homo sapiens) (UniProt P51449). The test is described as follows: qHTS assay for small molecule antagonists of the retinoid-related orphan receptor gamma (ROR-gamma) signaling pathway (AID 651802).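 Also: luciferase reporter luminescence driven by ROR response element; % is scaled to controls: 0 for no effect and ±100 for the full control effect; nearly all actives have a fitted effect of over 60% in size.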 The conditions noted are these: ROR-gamma antagonist cell reporter assay; series mostly up to 92.2 µM. In outline: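 Doxycycline-induced reporter activity in engineered CHO cells (TET-inducible ROR, RORE-LUC) was measured by luminescence after 16hr compound exposure at 37C.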
Sequence of Nuclear receptor ROR-gamma (Homo sapiens) (P51449 whole entry, looked up): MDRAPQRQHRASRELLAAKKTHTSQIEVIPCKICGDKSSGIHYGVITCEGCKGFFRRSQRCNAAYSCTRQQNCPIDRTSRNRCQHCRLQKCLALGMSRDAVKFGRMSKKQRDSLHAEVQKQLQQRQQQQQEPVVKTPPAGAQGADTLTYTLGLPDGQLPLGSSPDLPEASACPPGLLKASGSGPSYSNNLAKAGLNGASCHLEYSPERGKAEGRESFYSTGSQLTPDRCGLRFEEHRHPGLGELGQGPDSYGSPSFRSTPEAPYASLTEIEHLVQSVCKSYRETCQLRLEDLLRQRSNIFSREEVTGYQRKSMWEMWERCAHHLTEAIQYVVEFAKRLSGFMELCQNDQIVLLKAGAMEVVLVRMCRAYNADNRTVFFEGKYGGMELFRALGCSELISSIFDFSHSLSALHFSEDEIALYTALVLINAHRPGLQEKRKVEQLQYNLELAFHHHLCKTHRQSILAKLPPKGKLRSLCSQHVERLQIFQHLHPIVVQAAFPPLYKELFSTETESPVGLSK

The nature of test [15]: MultiTox-Fluor Cytotoxicity Assay - LYMP1-002 - Dead Cells (AID 960).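 Also: 0% = DMSO and 100% = tetraoctylammonium bromide; nearly all actives have a fitted effect of over 60% in size.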 The conditions noted are these: LYMP1-002 lymphoblastoid cells, dead-cell protease fluorescence; series mostly up to 46.1 µM. In outline: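 Concentration-dependent increases in membrane-leaked protease activity are quantified in LYMP1-002 cells after 16 hr treatment; values are normalized against DMSO and tetraoctylammonium bromide (15 uM) controls and AC50 derived by Hill modeling.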

Test [16] is described as follows: Cell Viability - LYMP2-024 (AID 988).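 Also: cells exposed to compound for 24 hr at 37 °C; plate controls were DMSO only for no effect and 92 µM tetraoctylammonium bromide for full effect; nearly all actives have a fitted effect of over 60% in size.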 The conditions noted are these: LYMP2-024 lymphoblastoid cell viability; series mostly up to 92.2 µM. In outline: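 Cells at 2500 per well received compound for 24 hr after a 5 hr settling period. Viability was scored by CellTiter-Glo luminescence, with AC50 from Hill fits.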
For test [17], the target named is Glucocorticoid receptor (Homo sapiens) (UniProt P04150). As to the kind of experiment: qHTS assay for small molecule antagonists of glucocorticoid receptor signaling (AID 588533; active = well fitted inhibition curve with a large enough effect in the signal ratio, with a control signal flat, not every such curve was filed as active; the % refers to the signal ratio;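 also: cells stimulated with 2 nM dexamethasone as agonist; % is scaled to controls: 0 for no effect and ±100 for the full control effect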). Conditions: HeLa MMTV-bla, GRE beta-lactamase ratio, antagonist mode, 18 h; series mostly up to 76.8 µM. The method in brief:
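Antagonist-mode qHTS: compound titrations added to GRE-bla HeLa cells, then dexamethasone 2 nM final; 18 h, 37 C. CCF4 FRET fluorescence normalized to dexamethasone and DMSO; IC50 from Hill fit.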

In test [18] the target is Tumor necrosis factor (Homo sapiens) (UniProt P01375). As to the kind of experiment: qHTS assay to identify small molecules that stimulate Tumor Necrosis Factor-alpha (TNF-alpha) secretion (AID 651757; active = well fitted curve in the direction sought with a large enough effect in the signal ratio; the % refers to the signal ratio; also: 0% is about no effect). The conditions noted are these: Human cells, HTRF 665/615 ratio; series mostly up to 92.2 µM. In outline: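 Using 3000 THP-1 cells per well, compounds and controls were applied for 17 hrs at 37 C. Detection followed with two labeled anti-TNF-alpha antibodies (cryptate donor, XL665 acceptor) for 3 hr at room temperature, measured by TR-FRET.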
Sequence of Tumor necrosis factor (Homo sapiens) (P01375 whole entry, looked up): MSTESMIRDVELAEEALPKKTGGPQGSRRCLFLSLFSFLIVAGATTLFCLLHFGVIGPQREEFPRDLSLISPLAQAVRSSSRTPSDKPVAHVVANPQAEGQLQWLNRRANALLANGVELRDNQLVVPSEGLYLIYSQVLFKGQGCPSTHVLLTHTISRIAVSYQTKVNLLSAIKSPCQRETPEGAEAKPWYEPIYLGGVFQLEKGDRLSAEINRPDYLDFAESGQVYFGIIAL

The target of test [19] is Mitogen-activated protein kinase 10 (Mus musculus) (UniProt Q61831). The test is described as follows: JNK3 AlphaScreen Assay (AID 530; active = well fitted curve in either direction with a large enough effect, not every such curve was filed as active;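 also: kinase came from lysate of stimulated human HepG2 cells; % is scaled to controls: 0 for no effect and ±100 for the full control effect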). Conditions: JNK3 lysate, c-Jun phosphorylation; series mostly up to 57.1 µM. In outline: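 Biotinylated GST-cJun(1-79) served as substrate for JNK3 in HepG2 lysates stimulated with IL-1beta and TNF-alpha. ATP was 10 uM final, pH 7.6. Ser73 phosphorylation was quantified by AlphaScreen (680 nm excitation).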
On the technique in general: In Alpha technology, singlet oxygen from a donor bead excites a nearby acceptor bead.

Test [20] is described as follows: qHTS assay for small molecule agonists of the antioxidant response element (ARE) signaling pathway (AID 651741; active = well fitted activation curve with a large enough effect in the signal ratio; the % refers to the signal ratio; also: % of control where 0% means no effect). The conditions noted are these: HepG2 ARE-bla reporter, beta-lactamase FRET ratio, 16 h; series mostly up to 96 µM. In outline:
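Beta-lactamase reporter expression driven by the antioxidant response element in HepG2 cells was detected by fluorescence with LiveBLAzer B/G FRET substrate (2 h, room temperature) following 16 h compound treatment at 37 C.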

Several values for one entry are separate records, joined by “and”; a condition that tells them apart may be missing. Identical values can stand only once. Results filed as inconclusive are left out. Activity calls are given as the source filed them. Unless noted, calls follow the shape of the dose curve; as a rule, active = well fitted curve in the direction sought with a large enough effect; inconclusive = small, poorly fitted or top-dose-only effect, or another doubt; inactive = no such curve, though single readings can be large; an effect the other way counts as inactive or inconclusive.

Sequence of Glucocorticoid receptor (Homo sapiens) (P04150 whole entry, looked up): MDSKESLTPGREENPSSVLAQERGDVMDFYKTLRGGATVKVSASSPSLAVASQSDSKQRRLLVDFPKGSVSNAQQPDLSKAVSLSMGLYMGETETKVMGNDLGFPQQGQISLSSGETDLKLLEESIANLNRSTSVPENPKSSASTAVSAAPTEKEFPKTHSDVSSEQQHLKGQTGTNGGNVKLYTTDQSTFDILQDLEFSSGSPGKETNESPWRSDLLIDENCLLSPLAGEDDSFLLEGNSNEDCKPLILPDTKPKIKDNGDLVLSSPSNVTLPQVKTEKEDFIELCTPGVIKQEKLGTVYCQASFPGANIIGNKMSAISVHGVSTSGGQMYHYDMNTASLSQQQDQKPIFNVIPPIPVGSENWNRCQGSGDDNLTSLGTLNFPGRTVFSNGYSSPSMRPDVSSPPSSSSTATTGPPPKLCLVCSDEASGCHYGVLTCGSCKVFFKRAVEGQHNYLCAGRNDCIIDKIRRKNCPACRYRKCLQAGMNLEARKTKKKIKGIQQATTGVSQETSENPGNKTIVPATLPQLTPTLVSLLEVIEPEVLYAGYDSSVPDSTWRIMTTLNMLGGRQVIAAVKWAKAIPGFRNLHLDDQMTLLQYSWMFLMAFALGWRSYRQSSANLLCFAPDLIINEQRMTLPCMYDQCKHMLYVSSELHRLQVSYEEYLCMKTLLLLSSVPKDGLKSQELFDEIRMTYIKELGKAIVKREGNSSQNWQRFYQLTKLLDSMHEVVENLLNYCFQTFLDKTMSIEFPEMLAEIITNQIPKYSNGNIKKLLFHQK
Sequence of Estrogen receptor (Homo sapiens) (P03372 whole entry, looked up): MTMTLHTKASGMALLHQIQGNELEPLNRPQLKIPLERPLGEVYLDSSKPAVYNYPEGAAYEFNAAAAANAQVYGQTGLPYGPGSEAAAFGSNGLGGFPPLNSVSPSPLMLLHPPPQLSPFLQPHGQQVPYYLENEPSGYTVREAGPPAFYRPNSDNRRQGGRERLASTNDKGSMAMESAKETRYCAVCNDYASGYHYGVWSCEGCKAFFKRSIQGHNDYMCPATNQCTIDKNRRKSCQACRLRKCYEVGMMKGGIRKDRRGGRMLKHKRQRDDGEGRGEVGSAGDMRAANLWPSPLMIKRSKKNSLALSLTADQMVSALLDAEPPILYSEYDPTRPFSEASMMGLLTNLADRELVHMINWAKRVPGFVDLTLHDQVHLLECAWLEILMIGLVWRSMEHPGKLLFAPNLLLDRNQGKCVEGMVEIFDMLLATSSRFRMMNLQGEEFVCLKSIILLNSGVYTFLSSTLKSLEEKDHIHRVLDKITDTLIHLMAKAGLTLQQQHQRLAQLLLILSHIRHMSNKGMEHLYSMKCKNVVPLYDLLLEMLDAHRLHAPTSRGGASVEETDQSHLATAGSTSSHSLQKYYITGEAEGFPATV
Sequence of Peroxisome proliferator-activated receptor gamma (Homo sapiens) (P37231 whole entry, looked up): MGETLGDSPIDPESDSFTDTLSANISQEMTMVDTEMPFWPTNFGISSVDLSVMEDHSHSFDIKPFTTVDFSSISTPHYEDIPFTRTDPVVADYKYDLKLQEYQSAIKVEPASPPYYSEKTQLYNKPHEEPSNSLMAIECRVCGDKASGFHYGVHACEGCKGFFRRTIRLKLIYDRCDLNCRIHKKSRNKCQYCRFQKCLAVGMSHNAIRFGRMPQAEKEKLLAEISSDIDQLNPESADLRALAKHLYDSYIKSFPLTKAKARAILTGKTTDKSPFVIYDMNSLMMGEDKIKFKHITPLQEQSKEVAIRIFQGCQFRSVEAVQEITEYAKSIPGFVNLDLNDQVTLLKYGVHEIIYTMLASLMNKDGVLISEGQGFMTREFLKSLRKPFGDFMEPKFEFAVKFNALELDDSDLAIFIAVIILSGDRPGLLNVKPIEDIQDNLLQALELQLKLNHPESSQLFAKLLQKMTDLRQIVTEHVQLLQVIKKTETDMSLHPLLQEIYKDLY

On to `Cc1ccc(N)cc1N`, for which the Potency in test [1] is > 92 µM (inactive); in test [2], > 92 µM (inactive); in [13], 29.8 µM (active). The Potency entry in [3], in test [4], in test [10] and in [14] was “inactive” each time. Moreover, the activation was 0.164% (inactive) and -1.15% (inactive) in test [5]; -6.12% (inactive) and -1.93% (inactive) in test [6]; -0.705% (inactive) and -3.37% (inactive) in test [12]. Further, the max response in test [7] is 0.381% and -13.2%. For the same compound, the outcome in test [8], in test [9] and in test [11] was inactive.
Turning to `ClC(Cl)(Cl)C(Cl)(Cl)Cl`, the Potency in test [1] and in [2] was > 92 µM (inactive) each time. The Potency entry in [3], in test [15], in test [16], in test [4], in test [10] and in [13] was “inactive” each time. In test [14], the Potency entry is “inactive”. For the same compound, the activation in test [6] is 5.68% (inactive); in [12] it was 0.631% (inactive). For the same compound, the outcome in test [17], in test [9] and in test [11] was inactive.
With `BrCC(Br)C1CCC(Br)C(Br)C1` (stereo unspecified), the Potency in test [1] and in [2] was > 92 µM (inactive) in each case. Moreover, the Potency entry in test [15], in test [16], in [13] and in test [14] was “inactive” each time. In addition, the activation in test [6] is 3.61% (inactive); in [12] it was -1.21% (inactive). Further, the result in test [18] was inactive.
Consider `C=CCBr`, for which, in [1], the Potency is > 92 µM (inactive). Also, the Potency result in [19], in test [3], in test [16], in test [4], in test [20] and in test [13] was “inactive” each time. Besides, in test [14], the Potency result was “inactive”. Besides, the activation in [5] is -2.82% (inactive); in test [6], 0.974% (inactive). Further, the result in [11] and in [18] was inactive.
`ClCCOCOCCCl`: in test [1], the Potency was > 92 µM (inactive). Further, the Potency entry in test [19], in test [3], in [15], in [10] and in test [14] was “inactive” each time. Besides, the activation in test [5] is 0.794% (inactive); in test [6], -0.285% (inactive); in [12], -0.753% (inactive). Also, the outcome in test [17], in [11] and in test [18] was inactive.
In the case of `CC(C)(OOC(C)(C)c1ccccc1)c1ccccc1`, the Potency in test [1] and in [2] was > 92 µM (inactive) throughout. The Potency entry in test [3], in [15] and in [16] was “inactive” throughout. Moreover, the activation in test [5] was 3.57% (inactive) and 3.43% (inactive); in [6], -3.95% (inactive) and 1.36% (inactive); in [12] it was 0.182% (inactive) and -0.836% (inactive). Moreover, the outcome in test [17], in test [8], in test [9] and in [18] was inactive. Moreover, in test [7], the max response is 42.8% and 13.3%.
Regarding `C=CC=O`, the Potency in test [1] and in test [2] was > 92 µM (inactive) each time. Further, the Potency result in test [15] and in test [14] was “inactive” throughout. Besides, the activation in test [6] is -2.21% (inactive); in test [12], -0.542% (inactive). Also, in test [7], the max response was 40.7%. The result in [8], in test [9], in test [11] and in [18] was inactive.
In the case of `O=[N+]([O-])CCO`, the Potency in [1] and in [2] was > 92 µM (inactive) throughout. Moreover, the Potency result in [3], in test [4] and in test [14] was “inactive” each time. Also, the activation is -6.62% (inactive) in test [6] and -0.859% (inactive) in test [12]. Besides, the outcome in test [17], in test [9] and in test [18] was inactive.
Turning to `OCCBr`, the Potency in [1] was > 92 µM (inactive). The Potency result in test [19], in [3], in test [15], in [16], in [4] and in test [10] was “inactive” throughout. Moreover, the Potency result in test [13] and in test [14] was “inactive” in each case. Also, the activation in test [5] is -2.65% (inactive); in test [6], -2.73% (inactive); in test [12] it was 0.0665% (inactive). The outcome in [17], in test [9], in [11] and in test [18] was inactive.
